Shown is part of a subset that was picked to be rich in hits.
Pf Dd2 inh = inhibitors of Plasmodium falciparum Dd2 growth; 120,000 compounds, 4.3% hits; P. falciparum Dd2 growth, SYBR Green, 72 h; Potency, µM (doses to about 28.9 µM), for the others: at the highest dose activity, negative = inhibition, actives largely listed as inhibitors; AID 1347417; active = well fitted inhibition curve with a large enough effect;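 note: plate controls were DMSO vehicle for no effect and reference drug for full effect; nearly all actives have a fitted effect of over 65% in size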
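Readout: SYBR Green fluorescence, 485 nm excitation, 535 nm emission, after ~16 h lysis at 37C. Before that, Dd2-infected red cells (2.5% hematocrit) grew 72 h with compound, 29 uM top final concentration.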
* = called active by the depositor; i = inactive; [ ] = another dose, or the depositor's remark. Potency is the fitted concentration of half-maximal effect.

SMILES	Pf Dd2 inh
O=C(Cc1c[nH]c(=O)[nH]c1=O)N1C[C@@H](CN2CCOCC2)[C@@H](CO)C1	-3%
O=C(c1cc(-c2cccs2)[nH]n1)N1CCc2c(nc(-c3ccccc3)[nH]c2=O)C1	-4%
CCOC(=O)c1sc(NC(=O)c2cc3nc(-c4ccc(Br)cc4)cc(C(F)(F)F)n3n2)c(C(=O)OCC)c1C	39%
O=C(CN1CCCc2nc(-c3ccccc3)ncc2C1=O)NC1CC1	-2%
O=C(Nc1ncc(-c2cccc(F)c2)c2c1OCC2)c1cccnc1	38%[44.1 µM]
CCC(=O)N1CCC(Cc2nc(C3CCOCC3)no2)CC1	44%
CCOC(=O)C1(Cc2ccc(Cl)cc2)CCNCC1	3.5µM*
C#CCNC(=O)[C@@H]1Cc2c[nH]c3cccc(c23)[C@H](CC(C)C)N1	i
O=C(Nc1cccc(F)c1)N1CCC2(CC1)CC(N1CCOCC1)CCO2 (stereo unspecified)	i
CCOc1ccc2c(n1)CCN(C(=O)c1cnccn1)C2	28%
O=C(Cc1cccc(F)c1)NCc1nnc2cc(-c3nc(C4CC4)no3)ccn12	i
COc1cncc(Nc2ncc(-c3cccnc3)c3c2OCC3)c1	-12%[44.1 µM]
CCOc1ccc(Cl)cc1CN(C)c1cc(C2CC(O)C2)nc(N)n1 (stereo unspecified)	11µM*
COc1ncccc1CN1CC[C@@H]2OCC(=O)N(Cc3ccccc3)[C@H]2CC1	-3%[44.1 µM]
Cc1nn(-c2ccc(C(F)(F)F)cc2)c(C)c1[C@@H]1C=C[C@@H](NC(=O)COc2ccccc2)C1	-4%
COc1cc(Nc2nc(-c3ccccc3)no2)cc(OC)c1OC	-4%
CCn1ncc(C(=O)N2C[C@@H](COc3ccccc3)[C@H](C(N)=O)C2)c1C	-5%
O=C1c2c(nc(COc3ccc4c(c3)OCO4)n2Cc2ccccc2)NCCN1CCOc1ccccc1	i
COc1ccc(-c2noc([C@@H]3CCCN3C(=O)c3ccc(C(C)(C)C)cc3)n2)cc1	i
COCC(=O)N1CCN(C(=O)Nc2ccccc2)C[C@H]1C(=O)N[C@H](Cc1c[nH]c2ccccc12)C(N)=O	-25%
O=C(c1ccc2c(c1)N(Cc1cccc(Cl)c1)C(=O)c1ccccc1S2(=O)=O)N1CCCCC1	-11%
CCCCCOC(=O)c1ccc(Nc2nc(C(=O)OCC)nc3ccccc23)cc1	5%
C=CCc1ccccc1OCCN(C)Cc1nc(C)ccc1O	8.9µM*
Cc1ccsc1C(=O)N1CCc2nnc([C@@H]3C[C@@H](O)CN3C)n2CC1	0%
CCc1cc(=O)n(CC(=O)Nc2cc(OC)c(OC)c(OC)c2)c(N2CCOCC2)n1	-4%
SMILES	Pf Dd2 inh
COc1ccc(C(=O)N2CCC(n3nccc3NC(=O)CC(C)C)CC2)cc1OC	-2%
Cc1nnc(CN(C)C(=O)CC(c2ccccc2)c2ccc(Cl)cc2)o1 (stereo unspecified)	-2%
Cc1cn2nc(C(=O)Nc3ccc(N(C)C)cc3)cc2c(N2CCCC2)n1	0.63µM*
COc1ccc(Nc2nnc(-n3nc(C)cc3C)c3ccccc23)cc1	-14%
O=C(CC1CCCN(c2cnn(CC3CC3)c(=O)c2)C1)NCCN1CCOCC1 (stereo unspecified)	27%
CNC(=O)[C@@H](c1ccccc1)N1CCC[C@H]1C(=O)NCCc1c[nH]c2ccccc12	i
CCN1CCC(N(Cc2ccc(F)cc2)C(=O)Nc2ccc(C)c(F)c2)CC1	11µM*
Cn1cc(C(=O)NCCc2noc(-c3ccncc3)n2)cn1	0%
COC1CCOC2(CCN(C(=O)c3cccc(C)c3)CC2)C1 (stereo unspecified)	i
O=C(c1ccccn1)N1CCn2c(nn(-c3ccc(F)cc3F)c2=O)C1	i
NCCCC(=O)N1CCC2(CC1)CC(NC(=O)CN)c1ccccc12 (stereo unspecified)	-1%
Cn1cccc1C(=O)N1CCC(N2C[C@H](O)C[C@H]2C(=O)NC2CCCCC2)CC1	i
Cc1ccn2c(Nc3ccc4c(c3)OCO4)c(-c3ccc(O)cc3)nc2c1	13µM*
CN1CC(=O)N(C2CCCC2)Cc2c1ncnc2N1CCN(Cc2ccccc2)CC1	-29%
COc1cc2[nH]c(=O)n(CCCC(=O)N3CCN(c4cccc(C(F)(F)F)c4)CC3)c(=O)c2cc1OC	i
Cc1ccc(N2C(=O)c3n[nH]c(C)c3C2c2ccc(C(C)C)cc2)cc1 (stereo unspecified)	i
COc1ccc(NC(=O)NC[C@H]2O[C@@H]3C[C@@H](CC(=O)N4CCC(F)(F)C4)O[C@@H]3[C@@H]2O)cc1	4%
Cc1noc(-c2ccc(C(C)(C)C)cc2)c1C(=O)NCc1ccc(F)cc1F	-7%
O=C1[C@@H]2C[C@@H](CN2Cc2nccs2)Oc2ccccc2N1CC1CC1	i
COc1ccc(CN2C(=O)c3oc4ccccc4c(=O)c3C2c2ccc(O)c(OC)c2)cc1 (stereo unspecified)	-16%
O=C(NCCOc1ccccc1)C1CN(c2ccc(Cl)cc2)C(=O)N1 (stereo unspecified)	3%
O=C1CCN(C(=O)CN2CCCCCC2)CCCC(c2nc(-c3cnccn3)no2)CCN1 (stereo unspecified)	9%
CNC(=O)[C@@H]1CN(C(=O)c2ccoc2)C[C@H]1CO	-2%
O=C1CC2CCN(C(=O)c3ccc(C(F)(F)F)cc3)CC2CCN1 (stereo unspecified)	16%
O=C(N[C@@H]1CNC[C@H]1O)C1CCN(c2nc(-c3ccccc3)nc3c2CCC3)CC1	-8%
SMILES	Pf Dd2 inh
Clc1ccccc1C1(c2ccnc(C3CC3)n2)CCNCC1	2.2µM*
CC1Oc2ccc(NC(=O)Cc3ccc(F)cc3)cc2CN(Cc2ccc(Cl)cc2)C1=O (stereo unspecified)	10µM*
Cc1ccccc1NC(=O)Cn1cc(C(=O)c2ccco2)c2ccccc21	-5%
Cc1nonc1OCCNC(=O)c1ccc2nc(Cc3ccccc3F)oc2c1	-11%
COc1ccc(-c2cc(-c3cccc(C(N)=O)c3)cn3cncc23)cc1	3.5µM*
O=C(c1cccc(Cl)c1)N1CCN(c2cc(C(F)(F)F)ncn2)CC1	i
COCCOC1CCOC2(CCN(C(=O)c3cc(C)nn3C)CC2)C1 (stereo unspecified)	-18%
CS(=O)(=O)N[C@@H]1[C@@H](NC(=O)c2ccc(Cn3ccnc3)o2)[C@H]2CCO[C@H]21	-4%
CC(C)c1cccc(-c2cc(NCc3ccccn3)nc3[nH]ccc23)n1	8.9µM*
COc1cc2c(=O)c(C(=O)c3ccc(C)c(C)c3)cn(Cc3ccccc3)c2cc1OC	13µM*
Cc1ccccc1Cn1c2ccccc2c2cnn(CC(=O)NCCc3ccc(Cl)cc3)c(=O)c21	18%
Cc1cc(C(=O)N[C@@H]2CCC[C@@H](C(=O)N(C)Cc3cccnc3)CC(=O)N(C)C2)c(C(F)(F)F)o1	-17%
Cc1nc2cccnc2n1CC1CCCN(S(=O)(=O)c2cccc(Br)c2)C1 (stereo unspecified)	6.3µM*
CCc1ccccc1S(=O)(=O)N1C[C@H](F)C[C@@H]1C(=O)N1CCOCC1	i
Cc1cc2ncc(C(=O)NCC(F)F)cn2n1	4%[44.1 µM]

Assay outcomes deposited in PubChem BioAssay by National Center for Advancing Translational Sciences (NCATS).
